# Data: PubChem BioAssay (NCI)
# About 83,000 compounds went through this panel and 20% of them were active in at least one assay; those are over-represented in the sample as a whole.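 For each line, cells grew in 96-well plates with the test compound present at a single concentration for 48 hours.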 Unmarked numbers belong to inactive results. Active and inactive are the calls of the source. How the source made its calls: active means growth percent below 10; inactive means the rest.
# Tested on: T-47D breast
# Experiment: NCI-60 one-dose screen, 48 h (100 = growth as untreated, 0 = no growth, -100 = all killed)
# Conditions: 10 µM unless noted
row,SMILES,growth
1,CCOC(=O)c1cnc2c(OC)ccc(OC)c2c1Cl,116%
2,NS(=O)(=O)c1ccc(Nc2nc(O)c(/C=C3\C=Nc4ccccc43)s2)cc1,99.3%
3,CNC(=O)NN,92.3%
4,Cc1cc(O[C@@H]2O[C@@H](C)[C@H](O)[C@@H](O)[C@H]2O)c2c3c(c(O[C@@H]4O[C@@H](C)[C@H](O)[C@@H](O)[C@H]4O)cc2c1)C(=O)c1c(O)cccc1C3=O,56.6%
5,Cc1cccc(Cc2cnc(NC(=O)CCc3ccc(C)o3)s2)c1,76.9%
6,C=CC(=O)NC(=O)Nc1ccccc1Cl,65.8%
7,COc1cccc(-c2nc3sccn3c2-c2ccnc(NCCNC(=O)c3ccccc3)n2)c1,61.9%
8,COc1ccc(-c2nn(-c3ccc(NC(=O)Nc4ccc(Cl)c(C(F)(F)F)c4)cc3)cc2-c2ccncc2)cc1Cl,24.7%
9,CC(C)CNCC(O)COc1ccc(C(C)(C)c2ccc(OCC(O)CNCC(C)C)cc2)cc1 (stereo unspecified),-31.3% (active)
10,Cc1ccc2[nH]c3nc4cccnc4c(C)c3c2c1,14.2%
11,O=C(Nc1ccc(-n2ccc3c(NC(=O)c4ccccc4)nccc32)cc1)c1ccc(Cl)c(C(F)(F)F)c1,62.3%
12,COc1ccc(-c2nn(-c3ccc(NC(=O)Nc4ccc(Cl)c(Cl)c4)cc3)cc2-c2ccncc2)cc1Cl,22.4%
13,Nc1nccc2c1ccn2-c1cccc(NC(=O)c2ccc(N3CCOCC3)c(C(F)(F)F)c2)c1,45.7%
14,COc1ccc(/C=C/C(=O)/C=C(/C=C/c2ccc(OC)c(OC)c2OC)OB(F)F)c(OC)c1OC,50.4%
15,Cc1cc[n+](CCCC[n+]2ccc(C)cc2)cc1,105%
16,COC1=C(OC)C(=O)C=CC1=O,99.5%
17,Cc1ccccc1C[P+](c1ccccc1)(c1ccccc1)c1ccccc1,26%
18,CC/C(=C(\CC)c1ccc(OCCN(CC)CC)cc1)c1ccc(OCCN(CC)CC)cc1,12.3%
19,COc1cccc(-c2nc3sccn3c2-c2ccnc(NCCNC(=O)Nc3cccc(C(F)(F)F)c3)n2)c1,42.9%
20,COc1ccc(-c2cnc(-c3ccc(F)cc3)[nH]2)cc1,86.9%
21,O=C(Nc1ccc(-n2cc(-c3ccncc3)c(-c3ccc(O)c(Cl)c3)n2)cc1)c1ccc(Cl)c(C(F)(F)F)c1,39.8%
22,O=C(Nc1ccc(-n2ccc3c(NC(=O)c4ccccc4)ncnc32)cc1)c1ccc(Cl)c(C(F)(F)F)c1,30.4%
23,C=CC(=O)Nc1cccc(Nc2nc(Nc3ccc(OCCOC(F)F)cc3)ncc2F)c1,32.8%
24,O=[N+]([O-])c1cccc(C(c2ccccc2)c2ccccc2)c1,83.2%
25,O=C(NCCNc1nccc(-c2c(-c3cccc(O)c3)nc3sccn23)n1)Nc1cccc(C(F)(F)F)c1,63.8%
26,O=C(Nc1cccc(-n2ccc3c(NC(=O)c4ccccc4)nccc32)c1)c1cc(N2CCOCC2)cc(C(F)(F)F)c1,66.3%
27,O=C(Nc1ccc(-n2cc(-c3ccncc3)c(-c3ccc(O)c(Cl)c3)n2)cc1)c1cc(C(F)(F)F)cc(C(F)(F)F)c1,60.7%

# Tested on: BT-549 breast
# Experiment: as above
# Conditions: 10 µM unless noted
row,SMILES,growth
1,O=C(Cn1c2ccccc2c2ccncc21)N/N=C/c1c[nH]c2ccccc12,94.4%
2,Cc1ccc(-c2nc3c(N=Nc4ccc(S(N)(=O)=O)cc4)c(N)nn3c(N)c2C#N)cc1,56%
3,O=C(Nc1ccccc1Cl)c1c[nH]c(=O)c(-c2ccc(N3CCCOC4(CC4)C3)cc2)c1,56.3%
4,Nc1nccc2c1ccn2-c1ccc(NC(=O)Nc2cccc(C(F)(F)F)c2)cc1,96.5%
5,O=C(Nc1ccc(-n2ccc3c(NC(=O)c4ccccc4)nccc32)cc1)Nc1cccc(C(F)(F)F)c1,74%
6,O=C1C(Cl)=C(Nc2ccccc2)C(=O)C(Cl)=C1Nc1ccccc1,112%
7,CCN1CCN(Cc2ccc(NC(=O)Nc3cccc(-n4ccc5c(NC(=O)c6ccccc6)nccc54)c3)cc2C(F)(F)F)CC1,89.5%
8,O=C(Nc1cccc(-n2ccc3c(NC(=O)c4ccccc4)nccc32)c1)c1cccc(C(F)(F)F)c1,-6.35% (active)
9,NS(=O)(=O)c1ccc(Nc2nc(O)c(/C=C3\C=Nc4ccccc43)s2)cc1,108%
10,Cc1cc(O[C@@H]2O[C@@H](C)[C@H](O)[C@@H](O)[C@H]2O)c2c3c(c(O[C@@H]4O[C@@H](C)[C@H](O)[C@@H](O)[C@H]4O)cc2c1)C(=O)c1c(O)cccc1C3=O,6.47% (active)
11,C=CC(=O)NC(=O)Nc1ccccc1Cl,75.3%
12,COc1cccc(-c2nc3sccn3c2-c2ccnc(NCCNC(=O)c3ccccc3)n2)c1,85.1%
13,COc1ccc(-c2nn(-c3ccc(NC(=O)Nc4ccc(Cl)c(C(F)(F)F)c4)cc3)cc2-c2ccncc2)cc1Cl,0.583% (active)
14,CC(C)CNCC(O)COc1ccc(C(C)(C)c2ccc(OCC(O)CNCC(C)C)cc2)cc1 (stereo unspecified),69.4%
15,Cc1ccc2[nH]c3nc4cccnc4c(C)c3c2c1,68.6%
16,O=C(Nc1ccc(-n2ccc3c(NC(=O)c4ccccc4)nccc32)cc1)c1ccc(Cl)c(C(F)(F)F)c1,37.6%
17,COc1ccc(-c2nn(-c3ccc(NC(=O)Nc4ccc(Cl)c(Cl)c4)cc3)cc2-c2ccncc2)cc1Cl,14.2%
18,Nc1nccc2c1ccn2-c1cccc(NC(=O)c2ccc(N3CCOCC3)c(C(F)(F)F)c2)c1,-5.74% (active)
19,COc1ccc(/C=C/C(=O)/C=C(/C=C/c2ccc(OC)c(OC)c2OC)OB(F)F)c(OC)c1OC,31.4%
20,COC1=C(OC)C(=O)C=CC1=O,94.4%
21,Cc1ccccc1C[P+](c1ccccc1)(c1ccccc1)c1ccccc1,29.6%
22,COc1cccc(-c2nc3sccn3c2-c2ccnc(NCCNC(=O)Nc3cccc(C(F)(F)F)c3)n2)c1,71.9%
23,COc1ccc(-c2cnc(-c3ccc(F)cc3)[nH]2)cc1,314%
24,O=C(Nc1ccc(-n2cc(-c3ccncc3)c(-c3ccc(O)c(Cl)c3)n2)cc1)c1ccc(Cl)c(C(F)(F)F)c1,14.9%
25,O=C(Nc1ccc(-n2ccc3c(NC(=O)c4ccccc4)ncnc32)cc1)c1ccc(Cl)c(C(F)(F)F)c1,55.1%
26,O=[N+]([O-])c1cccc(C(c2ccccc2)c2ccccc2)c1,106%
27,O=C(NCCNc1nccc(-c2c(-c3cccc(O)c3)nc3sccn23)n1)Nc1cccc(C(F)(F)F)c1,41.1%
28,O=C(Nc1cccc(-n2ccc3c(NC(=O)c4ccccc4)nccc32)c1)c1cc(N2CCOCC2)cc(C(F)(F)F)c1,-13.1% (active)
29,O=C(Nc1ccc(-n2cc(-c3ccncc3)c(-c3ccc(O)c(Cl)c3)n2)cc1)c1cc(C(F)(F)F)cc(C(F)(F)F)c1,53.3%
